# Where “and” joins values, the source holds several entries; their conditions need not be identical. Equal entries are not always repeated. Out of some 5,500 compounds screened, about 2,000 (36%) were called active. Not shown: some 18% with an inconclusive outcome. The list shows a part of the results. Unmarked numbers belong to inactive results. Rule as the data show it: active = normalized growth mostly below about 0.91 (no sharp cut-off); inconclusive = no clear call, values can overlap the other calls; inactive = mostly above about 0.92.
# Test: chemical genetic growth profiling, strain panel (AID 1159580);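 also: tested at 20 µM; growth read once vehicle control cultures reached saturation at 30 °C; 1 = growth at the plate median or of vehicle wells; lower values mean less growth of the strain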
# Details: S. cerevisiae deletion strains, growth OD
compound,measurement,setting,value
COc1ccc(-c2coc3cc(O)ccc3c2=O)cc1,normalized growth,"locus YAL021C, strain ccr4, hits give low values",1
same,normalized growth,"locus YAL026C, strain drs2, hits give low values",0.943
same,normalized growth,"locus YAL030W, strain snc1, hits give low values",0.986
same,normalized growth,"locus YBL061C, strain skt5, hits give low values",0.983
same,normalized growth,"locus YBR009C, strain hhf1, hits give low values",0.953
same,normalized growth,"locus YBR021W, strain FUR4, hits give low values",0.751 (active)
same,normalized growth,"locus YBR023C, strain chs3, hits give low values",0.98
same,normalized growth,"locus YBR171W, strain sec66, hits give low values",0.973
same,normalized growth,"locus YBR229C, strain ROT2, hits give low values",0.967
same,normalized growth,"locus YBR231C, strain swc5, hits give low values",0.964
same,normalized growth,"locus YBR279W, strain paf1, hits give low values",0.993
same,normalized growth,"locus YCL011C, strain gbp2, hits give low values",0.965
same,normalized growth,"locus YCL016C, strain dcc1, hits give low values",0.974
same,normalized growth,"locus YCL029C, strain bik1, hits give low values",0.949
same,normalized growth,"locus YCL061C, strain MRC1, hits give low values",0.959
same,normalized growth,"locus YCL069W, strain vba3, hits give low values",0.98
same,normalized growth,"locus YCR088W, strain abp1, hits give low values",0.982
same,normalized growth,"locus YDL005C, strain med2, hits give low values",0.982
same,normalized growth,"locus YDL035C, strain GPR1, hits give low values",0.933
same,normalized growth,"locus YDL040C, strain nat1, hits give low values",0.985
same,normalized growth,"locus YDL074C, strain BRE1, hits give low values",0.839
same,normalized growth,"locus YDL101C, strain DUN1, hits give low values",0.916
same,normalized growth,"locus YDL185W, strain tfp1, hits give low values",0.964
same,normalized growth,"locus YDL192W, strain arf1, hits give low values",0.912 (active)
same,normalized growth,"locus YDR001C, strain nth1, hits give low values",0.978
same,normalized growth,"locus YDR069C, strain doa4, hits give low values",1.01
same,normalized growth,"locus YDR101C, strain arx1, hits give low values",0.941
same,normalized growth,"locus YDR137W, strain rgp1, hits give low values",0.906
same,normalized growth,"locus YDR159W, strain sac3, hits give low values",0.955
same,normalized growth,"locus YDR162C, strain NBP2, hits give low values",0.894
same,normalized growth,"locus YDR195W, strain ref2",1.13
same,normalized growth,"locus YDR297W, strain sur2, hits give low values",0.978
same,normalized growth,"locus YDR318W, strain mcm21, hits give low values",0.896 (active)
same,normalized growth,"locus YDR334W, strain swr1, hits give low values",0.989
same,normalized growth,"locus YDR335W, strain msn5, hits give low values",0.99
same,normalized growth,"locus YDR388W, hits give low values",0.964
same,normalized growth,"locus YDR392W, strain spt3, hits give low values",0.726 (active)
same,normalized growth,"locus YDR502C, strain sam2, hits give low values",0.878 (active)
same,normalized growth,"locus YEL003W, strain gim4, hits give low values",0.977
same,normalized growth,"locus YEL037C, strain rad23, hits give low values",0.983
same,normalized growth,"locus YEL061C, strain CIN8 (second series), hits give low values",0.986
same,normalized growth,"locus YER015W, strain faa2, hits give low values",0.989
same,normalized growth,"locus YER016W, strain bim1, hits give low values",0.979
same,normalized growth,"locus YER110C, hits give low values",0.974
same,normalized growth,"locus YER111C, strain swi4, hits give low values",0.992
same,normalized growth,"locus YER155C, strain BEM2 (second series), hits give low values",0.907
same,normalized growth,"locus YER155C, strain BEM2, hits give low values",0.962
same,normalized growth,"locus YER167W, strain BCK2, hits give low values",0.973
same,normalized growth,"locus YFR010W, strain ubp6, hits give low values",0.984
same,normalized growth,"locus YGL078C, strain dbp3, hits give low values",0.91 (active)
same,normalized growth,"locus YGL086W, strain mad1, hits give low values",0.884 (active)
same,normalized growth,"locus YGL167C, strain pmr1, hits give low values",0.997
same,normalized growth,"locus YGL173C, strain kem1, hits give low values",0.979
same,normalized growth,"locus YGL227W, strain vid30, hits give low values",0.981
same,normalized growth,"locus YGL240W, strain doc1, hits give low values",0.916
same,normalized growth,"locus YGL248W, strain PDE1, hits give low values",0.853 (active)
same,normalized growth,"locus YGL253W, strain hxk2, hits give low values",0.932
same,normalized growth,"locus YGR135W, strain pre9, hits give low values",0.821 (active)
same,normalized growth,"locus YGR252W, strain gcn5, hits give low values",0.698 (active)
same,normalized growth,"locus YHR013C, strain ard1, hits give low values",0.977
same,normalized growth,"locus YHR027C, strain rpn1, hits give low values",0.995
same,normalized growth,"locus YHR030C, strain SLT2, hits give low values",0.975 and 0.906
same,normalized growth,"locus YHR079C, strain IRE1 (second series), hits give low values",0.969
same,normalized growth,"locus YHR079C, strain IRE1, hits give low values",0.936
same,normalized growth,"locus YHR094C, strain hxt1, hits give low values",0.96
same,normalized growth,"locus YHR129C, strain ARP1, hits give low values",0.929
same,normalized growth,"locus YHR142W, strain chs7, hits give low values",0.893
same,normalized growth,"locus YHR200W, strain rpn10, hits give low values",0.904 (active)
same,normalized growth,"locus YIL066C, strain RNR3, hits give low values",0.957
same,normalized growth,"locus YIL073C, strain SPO22, hits give low values",0.886
same,normalized growth,"locus YIL125W, strain kgd1, hits give low values",0.966
same,normalized growth,"locus YIR030C, strain dcg1, hits give low values",0.961
same,normalized growth,"locus YJL092W, strain hpr5, hits give low values",0.974
same,normalized growth,"locus YJL095W, strain BCK1 (second series), hits give low values",0.987
same,normalized growth,"locus YJL095W, strain BCK1, hits give low values",0.81 and 0.908
same,normalized growth,"locus YJL115W, strain asf1, hits give low values",0.998
same,normalized growth,"locus YJL129C, strain trk1, hits give low values",0.954
same,normalized growth,"locus YJL134W, strain LCB3, hits give low values",0.98
same,normalized growth,"locus YJL154C, strain vps35, hits give low values",0.982
same,normalized growth,"locus YJL164C, strain tpk1, hits give low values",0.943
same,normalized growth,"locus YJL166W, strain qcr8, hits give low values",0.951
same,normalized growth,"locus YJL168C, strain set2, hits give low values",0.977
same,normalized growth,"locus YJL187C, strain SWE1 (second series), hits give low values",0.879
same,normalized growth,"locus YJL187C, strain SWE1, hits give low values",0.984
same,normalized growth,"locus YJR066W, strain TOR1, hits give low values",0.836
same,normalized growth,"locus YKL009W, strain mrt4, hits give low values",0.914
same,normalized growth,"locus YKL068W, hits give low values",0.965
same,normalized growth,"locus YKL085W, strain MDH1 (second series), hits give low values",0.968
same,normalized growth,"locus YKL085W, strain MDH1, hits give low values",0.968
same,normalized growth,"locus YKL160W, strain elf1, hits give low values",0.942
same,normalized growth,"locus YKR001C, strain vps1, hits give low values",0.837 (active)
same,normalized growth,"locus YKR026C, strain gcn3, hits give low values",0.981
same,normalized growth,"locus YKR091W, strain srl3, hits give low values",0.984
same,normalized growth,"locus YLL001W, strain dnm1, hits give low values",0.954
same,normalized growth,"locus YLL026W, hits give low values",0.977
same,normalized growth,"locus YLL041C, strain sdh2, hits give low values",0.983
same,normalized growth,"locus YLR027C, strain aat2, hits give low values",0.965
same,normalized growth,"locus YLR039C, strain RIC1, hits give low values",0.784
same,normalized growth,"locus YLR058C, strain SHM2, hits give low values",0.906
same,normalized growth,"locus YLR102C, strain apc9, hits give low values",0.975
same,normalized growth,"locus YLR113W, strain HOG1, hits give low values",0.992
same,normalized growth,"locus YLR221C, strain rsa3, hits give low values",0.929
same,normalized growth,"locus YLR258W, strain gsy2, hits give low values",0.99
same,normalized growth,"locus YLR262C, strain YPT6 (second series), hits give low values",0.881
same,normalized growth,"locus YLR268W, strain sec22, hits give low values",0.9
same,normalized growth,"locus YLR320W, strain mms22, hits give low values",0.919
same,normalized growth,"locus YLR330W, strain CHS5, hits give low values",0.896 (active)
same,normalized growth,"locus YLR342W, strain FKS1 (second series), hits give low values",0.876
same,normalized growth,"locus YLR342W, strain FKS1, hits give low values",0.975
same,normalized growth,"locus YLR357W, strain rsc2, hits give low values",0.95
same,normalized growth,"locus YLR371W, strain rom2, hits give low values",0.993
same,normalized growth,"locus YLR384C, strain iki3, hits give low values",0.989
same,normalized growth,"locus YLR418C, strain cdc73, hits give low values",0.74 (active)
same,normalized growth,"locus YML016C, strain PPZ1, hits give low values",0.959
same,normalized growth,"locus YML032C, strain rad52, hits give low values",0.933
same,normalized growth,"locus YML120C, strain ndi1, hits give low values",0.955
same,normalized growth,"locus YML124C, strain tub3, hits give low values",0.974
same,normalized growth,"locus YMR058W, strain fet3, hits give low values",0.952
same,normalized growth,"locus YMR078C, strain ctf18, hits give low values",0.961
same,normalized growth,"locus YMR125W, strain sto1, hits give low values",0.98
same,normalized growth,"locus YMR129W, hits give low values",0.981
same,normalized growth,"locus YMR205C, strain PFK2, hits give low values",0.972
same,normalized growth,"locus YMR223W, strain ubp8, hits give low values",0.913
same,normalized growth,"locus YMR231W, strain pep5, hits give low values",1
same,normalized growth,"locus YMR307W, strain GAS1, hits give low values",0.706
same,normalized growth,"locus YNL067W, strain RPL9B, hits give low values",0.87
same,normalized growth,"locus YNL071W, strain lat1, hits give low values",0.924
same,normalized growth,"locus YNL183C, strain NPR1, hits give low values",0.872
same,normalized growth,"locus YNL209W, strain ssb2, hits give low values",0.987
same,normalized growth,"locus YNL233W, strain BNI4, hits give low values",0.827 (active)
same,normalized growth,"locus YNL248C, strain rpa49, hits give low values",0.94
same,normalized growth,"locus YNL250W, strain rad50, hits give low values",0.944
same,normalized growth,"locus YNL271C, strain bni1, hits give low values",0.941
same,normalized growth,"locus YNL298W, strain CLA4, hits give low values",0.928
same,normalized growth,"locus YNL307C, strain MCK1, hits give low values",0.847 (active)
same,normalized growth,"locus YNL322C, strain KRE1 (second series), hits give low values",0.979
same,normalized growth,"locus YNR049C, strain mso1, hits give low values",0.986
same,normalized growth,"locus YNR052C, strain pop2, hits give low values",0.927
same,normalized growth,"locus YOL012C, strain htz1",0.948
same,normalized growth,"locus YOL147C, strain pex11, hits give low values",0.934
same,normalized growth,"locus YOR001W, strain rrp6, hits give low values",0.952
same,normalized growth,"locus YOR061W, strain CKA2, hits give low values",0.985
same,normalized growth,"locus YOR069W, strain VPS5, hits give low values",0.927
same,normalized growth,"locus YOR070C, strain gyp1, hits give low values",0.975
same,normalized growth,"locus YOR080W, strain dia2, hits give low values",0.993
same,normalized growth,"locus YOR083W, strain WHI5, hits give low values",0.91
same,normalized growth,"locus YOR106W, strain vam3, hits give low values",0.915
same,normalized growth,"locus YOR136W, strain idh2, hits give low values",0.95
same,normalized growth,"locus YOR144C, strain elg1, hits give low values",0.968
same,normalized growth,"locus YOR184W, strain ser1, hits give low values",0.931
same,normalized growth,"locus YOR231W, strain MKK1, hits give low values",0.934
same,normalized growth,"locus YOR265W, strain rbl2, hits give low values",0.999
same,normalized growth,"locus YOR270C, strain vph1, hits give low values",0.807
same,normalized growth,"locus YOR290C, strain snf2, hits give low values",0.88
same,normalized growth,"locus YOR316C, strain cot1, hits give low values",0.96
same,normalized growth,"locus YPL051W, strain arl3, hits give low values",0.943
same,normalized growth,"locus YPL078C, strain atp4, hits give low values",0.905
same,normalized growth,"locus YPL106C, strain sse1, hits give low values",0.984
same,normalized growth,"locus YPL240C, strain hsp82, hits give low values",0.984
same,normalized growth,"locus YPL241C, strain CIN2, hits give low values",0.998
same,normalized growth,"locus YPL256C, strain CLN2, hits give low values",0.922
same,normalized growth,"locus YPR119W, strain clb2, hits give low values",0.973
same,normalized growth,"locus YPR141C, strain kar3, hits give low values",0.967
same,normalized growth,"locus YPR163C, strain tif3, hits give low values",0.794 (active)
same,normalized growth,"locus YPR167C, strain met16, hits give low values",0.93
same,normalized growth,"strain wtn01, hits give low values",0.911
